# Screening data from PubChem.
# MsrA act = bovine methionine sulfoxide reductase A activation. purified bovine MsrA, absorbance read-out. activation, % at 10.6 µM. actives 0.3% (n = 360,000). AID 602163; in the data active = activation above about 7.5%;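 note: 0% = vehicle and 100% = reference activator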
# rCAG binder = molecules binding r(CAG) RNA repeats; actives 1.3% (n = 370,000); inhibition, % at 3 µM; r(CAG) RNA repeat, TO-PRO-1 dye displacement fluorescence;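 active = inhibition above the plate cutoff, the mean of all test compounds on that plate plus 3 SD, cut at about 35% in these data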;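 note: 0% = DMSO alone and 100% = 100 µM mitoxantrone as full dye displacement; higher means more dye released from RNA so lower well fluorescence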
# sPLA2-III inh = Inhibits HGIII-sPLA2 liposome hydrolysis, primary screen. Q9NZ20. QFRET BODIPY PC-A2 liposome hydrolysis, fluorescence. inhibition, % at 12.2 µM. actives 0.56% (n = 370,000). AID 743126;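 active = inhibition above mean plus 3 SD of compounds lying within the high and low control bounds, cut at about 19% in these data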;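 note: 0% = median of test compound wells and 100% = no enzyme DMSO wells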
# Target sequence (Q9NZ20 whole entry, looked up): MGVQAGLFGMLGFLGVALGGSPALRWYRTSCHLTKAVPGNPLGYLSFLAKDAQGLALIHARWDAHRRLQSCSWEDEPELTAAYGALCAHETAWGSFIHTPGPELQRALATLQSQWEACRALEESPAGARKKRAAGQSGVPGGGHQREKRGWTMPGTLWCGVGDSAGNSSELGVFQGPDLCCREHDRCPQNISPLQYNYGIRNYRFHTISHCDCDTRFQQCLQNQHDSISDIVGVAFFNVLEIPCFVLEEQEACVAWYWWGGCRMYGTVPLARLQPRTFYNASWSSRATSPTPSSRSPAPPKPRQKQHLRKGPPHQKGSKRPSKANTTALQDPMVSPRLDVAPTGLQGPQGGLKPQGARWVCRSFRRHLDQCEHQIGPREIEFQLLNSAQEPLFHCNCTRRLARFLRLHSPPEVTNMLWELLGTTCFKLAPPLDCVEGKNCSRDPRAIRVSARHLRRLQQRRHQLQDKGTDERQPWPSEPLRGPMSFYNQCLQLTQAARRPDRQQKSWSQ
# MsrA inhibitor = inhibitors of bovine MsrA; purified bovine MsrA, absorbance read-out; inhibition, % at 15.5 µM; actives 0.75% (n = 360,000);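 note: 0% = vehicle wells with enzyme and 100% = reference inhibitor wells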
# MsrA inh confirm = bovine MsrA inhibition, confirmed. shares compounds with MsrA inhibitor. purified bovine MsrA, absorbance read-out. inhibition, % at 15.5 µM. actives 41% (n = 2,300);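 note: coupled to thioredoxin reductase with NADPH and selenocystamine and DMSO as substrate; 0% = vehicle only and 100% = full effect of reference inhibitor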
# Active calls of the source: *; / = no result given. Compounds with a hit are over-represented: about 2.8% of the library has one in this group of screens. Cut-off read from the data, not from the text of the source, unless noted: active = inhibition above about 4.5%; inactive = the rest.
SMILES,MsrA act,rCAG binder,sPLA2-III inh,MsrA inhibitor,MsrA inh confirm
O=C(O)c1ccc(/C=N/Nc2ccc(C(F)(F)F)cn2)cc1,-9,4,1,7.0*,6.3*
COc1ccc(S(=O)(=O)NCc2ccc(C(=O)N3CCN(Cc4ccccc4)CC3)cc2)cc1,-4,-4,-11,0,/
COc1ccc(C)cc1S(=O)(=O)Nc1ccc(-n2c(C)nc3ccccc3c2=O)cc1,-14,-9,-14,-1,/
CCOC(=O)/C(C#N)=C/Nc1ccccc1OC(F)(F)F,0,-5,0,11*,7.1*
CSc1nc2[nH]c3c(c2c2nnnn12)CCCC3,-11,12,2,12*,10*
COC(=O)c1ccc(N2NC(=O)/C(=C/c3ccc(OC)c(OC)c3)C2=O)cc1,-3,26,-9,1,/
O=C(O)c1ccc(N=NN2CCCC2)cc1,-6,2,2,5.1*,3
c1ccc(N2CCOCCOCCOCCOCC2)cc1,-1,0,8,0,/
S=c1[nH]nc(-c2ccncc2)n1/N=C/C=C/c1ccco1,-5,15,11,7.1*,4.9*
Cc1nn(C)c(C)c1/C=C/C(=O)c1ccc(Cl)cc1Cl,-7,-5,-5,6.4*,3
COC(=O)C1=C(C)NC(=O)NC1c1ccc(OC)c(OC)c1 (configuration not stated),-4,1,-7,0,/
CC(C)(C)c1cc(NC(=O)C2CCCO2)no1 (configuration not stated),-1,-2,-1,1,/
Cc1nc(N/N=C/c2ccc(O)cc2O)cc(N2CCOCC2)n1,-4,5,-13,4.8*,4
Cc1c(NC(=S)N/N=C/c2cccc(O)c2)c(=O)n(-c2ccccc2)n1C,-4,3,4,3,/
COc1ccc(NC(=S)NC(=O)/C=C/c2ccc(F)cc2)cc1,-3,-2,-1,-2,/
O=S(=O)(NCc1ccccn1)c1cc(OCC(F)(F)F)ccc1OCC(F)(F)F,-1,2,-6,-1,/
Cc1ccc(/C=C/C(=O)Nc2nccs2)o1,-5,5,3,5.5*,7.8*
C=CCc1c(C)nc(C)nc1N/N=C/c1ccc(F)cc1,-5,-1,-2,3,/
Cc1cc(O)c(C(C)C)cc1N=Cc1ccc(N(C)C)cc1,-5,2,0,4.9*,4
CC(C)C(N)c1csc(NC(=O)Nc2ccccc2C(C)(C)C)n1 (configuration not stated),-5,14,7,-2,/
O=c1cc(-c2ccc(O)c(O)c2)oc2c(C3O[C@H](CO)[C@@H](O)[C@H](O)[C@H]3O)c(O)cc(O)c12 (some centres not stated),-4,4,5,5.6*,4
Cc1ccc(C(C)n2cc(C(=O)NCc3ccccn3)nn2)cc1 (configuration not stated),-8,-2,16,0,/
COc1cc(/C=N/NC(=O)C(N)=O)cc(OC)c1O,-9,-1,5,4.8*,4
C/C(=N\NC(=O)c1ccc(NS(=O)(=O)c2cccs2)cc1)c1ccc(O)cc1O,-3,27,-2,5.5*,4.7*
CC(C)N=C1CC(C)(C)CC(=O)/C1=C(/O)CCCN1C(=O)c2ccccc2C1=O,-2,-10,-2,0,/
SMILES,MsrA act,rCAG binder,sPLA2-III inh,MsrA inhibitor,MsrA inh confirm
CC(=O)c1ccc(-c2nc3ccccc3n2C)o1,-1,5,7,6.7*,2
O=C(NCCCN1CCOCC1)c1cc2c(=O)[nH]c3ccccc3c2s1,-3,6,1,5.3*,4
C=CCOCCN(C)C1=NS(=O)(=O)c2cc([N+](=O)[O-])ccc21,1,4,0,14*,7.2*
CNc1oc(-c2ccc(Cl)cc2)nc1C#N,-4,-2,-2,4.8*,2
O=C(NN1C(=O)C2C(C1=O)C1C=CC2C12CC2)c1cccnc1 (configuration not stated),-3,-1,4,-1,/
O=C(NNC(=S)Nc1ccccc1)c1ccncc1,0,2,7,2,/
COc1ccc(C2c3sc(=O)[nH]c3SC3C4CCC(C4)C23)cc1 (configuration not stated),-1,7,-13,0,/
Cc1ccsc1/C=N/NC(=O)c1ccc(Cn2cc(Br)cn2)o1,-2,0,3,4.7*,4
COc1ccc(C=NNc2nc3c([nH]2)c(=O)n(C)c(=O)n3C)cc1,-3,2,9,5.5*,3
CCn1cc(C(=O)N[C@@H](C)C(=O)NCCCN2CCOCC2)c(=O)c2cc3c(cc21)OCO3,-3,-4,4,1,/
Cc1ccc(S(=O)(=O)NCC(=O)NCc2cc(=O)n(C)c(=O)n2C)cc1,-2,2,6,-1,/
COc1ccc(Nc2ccccc2C(=O)O)cc1,-12,-2,3,3,/
COc1ccccc1/C=C/C=N/NC(=O)c1cnccn1,-5,1,3,7.1*,5.4*
S=c1[nH]nc(C2CCCCC2)n1/N=C/c1ccccc1Br,-2,14,11,13*,12*
Cc1[nH]c2ccccc2c1C(=O)C(=O)NCCCn1ccnc1,-8,-3,4,4.9*,1
Cn1nnnc1SCCNCc1ccccc1OCc1ccc(F)cc1,-3,2,-1,-1,/
O=C(COC(=O)c1ccc(Br)o1)NC1CCCc2ccccc21 (configuration not stated),-1,-4,2,-1,/
COC(=O)c1ccc(OCC(=O)c2ccc(O)cc2O)cc1,-4,4,-14,5.0*,3
Cc1cccc(CS(=O)(=O)c2ncc(Cl)c(C(=O)Nc3c(C)cccc3C)n2)c1,-5,0,-1,1,/
Cc1cc(NC(=O)/C(C#N)=C/c2ccco2)n(-c2ccccc2)n1,-4,10,-14,8.7*,4
Cc1cc(SCC(=O)Nc2c(C)n(C)n(-c3ccccc3)c2=O)nc2ccccc12,-5,-7,11,1,/
Cc1ccc([C@@H]2C[C@H]3[C@@H](CN2S(=O)(=O)c2ccc(C)cc2)C(=O)C[C@@H](c2cccc(Cl)c2)N3S(=O)(=O)c2ccc(C)cc2)cc1,-8,13,-9,1,/
COC(=O)Cn1c2ccccc2c2nc3ccccc3nc21,-4,0,7,6.7*,5.3*
COc1ccc(OC)c(/C=C/c2ccc3cccc(O)c3n2)c1,-18,10,7,2,/
Cc1cnc(C)c(Nc2nc(C(N)Cc3ccc(F)cc3)cs2)n1 (configuration not stated),-5,10,-4,0,/
SMILES,MsrA act,rCAG binder,sPLA2-III inh,MsrA inhibitor,MsrA inh confirm
O=C(NN=Cc1ccc(OC(F)F)cc1)c1ccc(NS(=O)(=O)c2cccs2)cc1,-5,27,-2,5.5*,3
Cc1noc(/C=C/c2cccnc2)c1[N+](=O)[O-],-10,-2,2,5.3*,3
CCOc1ccc(-n2cc(C(=O)N3CCN(C)CC3)c3cc(OC)c(OC)cc3c2=O)cc1,-5,-5,1,0,/
Oc1ccc2c(c1)c1c3n2CCNC3CCC1 (configuration not stated),-5,/,/,/,/
O=C1OC(c2ccccc2)=N/C1=C\C=C\c1ccco1,-7,5,-7,4.9*,2
O=C(Nc1cccc(C(=O)O)c1)/C(=C\C=C\c1ccccc1)NC(=O)c1ccccc1,-5,29,-8,8.4*,5.5*
C[n+]1ccccc1/C=C/c1ccc(C#N)cc1,-2,4,11,6.5*,5.6*
Cc1cccn2c(=O)nc(SCC(=O)N3CCCC3)nc12,0,1,8,3,/
CN(C)/C=N/c1nc2nccc(-c3cccs3)n2n1,-7,1,15,7.1*,6.1*
